In all, about 200,000 compounds went through this assay and about 65 (0.03%) were called active. The sample holds actives, similar compounds and a random draw of the others, so the mix is not that of the screen.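 The calls were made as follows: active = over 50% inhibition of tissue-nonspecific alkaline phosphatase at 20 µM in the single-dose screen; inactive = the rest.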
Molecular target: Alkaline phosphatase, tissue-nonspecific isozyme (Homo sapiens) (UniProt P05186)
Test: blockers of alkaline phosphatase TNAP activity – biochemical, luminescent, high phosphate acceptor level, uHTS, primary screen (AID 1135);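 also: plate controls were DMSO wells for no effect and EDTA-quenched wells as full inhibition for full effect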
Settings: purified TNAP, CDP-star luminescence, 1 M DEA; at 20 µM; stronger effect = higher value

Alkaline phosphatase, tissue-nonspecific isozyme (Homo sapiens), sequence (P05186 whole entry, looked up): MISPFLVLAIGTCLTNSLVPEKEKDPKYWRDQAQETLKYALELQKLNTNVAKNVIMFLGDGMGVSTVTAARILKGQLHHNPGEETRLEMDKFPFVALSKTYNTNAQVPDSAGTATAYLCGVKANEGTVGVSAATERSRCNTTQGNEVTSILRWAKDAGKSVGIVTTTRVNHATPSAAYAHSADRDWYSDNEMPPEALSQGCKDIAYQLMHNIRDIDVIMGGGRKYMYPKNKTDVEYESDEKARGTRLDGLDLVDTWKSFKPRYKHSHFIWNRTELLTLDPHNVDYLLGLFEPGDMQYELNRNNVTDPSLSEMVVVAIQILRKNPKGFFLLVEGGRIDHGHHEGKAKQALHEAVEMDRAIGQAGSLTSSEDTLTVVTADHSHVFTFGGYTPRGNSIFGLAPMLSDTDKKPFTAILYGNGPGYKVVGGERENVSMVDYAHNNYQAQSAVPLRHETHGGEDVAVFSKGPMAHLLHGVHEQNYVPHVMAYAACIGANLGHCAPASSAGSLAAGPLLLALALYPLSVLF

inhibition, inactive:
CCC(=O)Nc1c(C)n[nH]c1C -6.7%, O=C(C(=O)N1CCc2ccccc2C1)c1c[nH]c2ccccc12 40.6%, O=C(CC1SC(=Nc2ccccc2)N(Cc2ccccn2)C1=O)Nc1cccc(Cl)c1 (centres undefined) 3%, O=C(COC(=O)[C@H](Cc1ccccc1)NC(=O)c1cccs1)Nc1cc(F)ccc1F -1.2%, CCOC(=O)c1ccccc1N1C(=O)C2Sc3[nH]c(=O)sc3C(/C=C/c3ccccc3)C2C1=O (centres undefined) 4.9%, O=C(COc1ccc(Cl)cc1)NCc1nnc(SCC(=O)NCC2CCCO2)o1 (centres undefined) -2.4%, CCN(CC)P(=O)(Nc1ccc(SC(F)F)cc1)c1ccc(N(C)C)cc1NC(=O)c1ccco1 (centres undefined) -7.3%, O=C(NCc1cccs1)C(=O)NCC1OCCCN1S(=O)(=O)c1ccc(F)cc1 (centres undefined) 0.7%, CN(C)c1nccc(NCc2ccccc2)c1C#N 0.6%, CCOC(=O)c1[nH]ncc1CN1CCCC(C(=O)c2ccc(OC)cc2C)C1 (centres undefined) -5.9%, C=CCNc1nc(Nc2ccc(Cl)cc2)nc(OC)n1 -3%, COc1cc(/C=C/C(=O)O)cc(S(=O)(=O)Nc2ccccc2SC)c1OC 6.4%, OC(CN=c1sc2ccccc2n1CC(O)COc1ccccc1)COc1ccccc1 (centres undefined) -2%, O=C(NCCN1C(=O)S/C(=C\c2cccnc2)C1=O)c1cccc(OC(F)F)c1 -0.3%, CCOC(=O)c1c(NC(=O)C2CC=CCC2C(=O)O)sc(C)c1CC (centres undefined) 2%, COCCn1c(=NC(=O)c2ccccc2[N+](=O)[O-])sc2cc(S(C)(=O)=O)ccc21 3.3%, COc1ccc(CCc2nnc(CCC(=O)NCc3cnn(-c4ccccc4C)c3)o2)cc1 1.5%, O=C(Nc1cccnc1)c1cc2cc(Br)ccc2oc1=O -1.6%, Cc1[nH][nH]c(=O)c1C(c1ccc(-c2ccc(Cl)cc2)o1)c1c(C)[nH][nH]c1=O 10.3%, CCN1CCN(C(C(=O)NC2CCCC2)c2cc3c(cc2[N+](=O)[O-])OCO3)CC1 (centres undefined) -2.4%, C#CCCCc1nc2ccccc2c(=O)n1N -3.7%, Cc1cccc(N2CCN(c3ccc(NC(=O)/C=C\C(=O)O)cc3)CC2)c1 -4.5%, COc1cccc(NC(=S)N(Cc2ccc(C)cc2)Cc2ccccn2)c1 -3.4%, Cc1nnc(SC(C(=O)Nc2cc(Cl)cc(Cl)c2)c2ccccc2)[nH]c1=O (centres undefined) 2.4%, Nc1nnnn1CC(=O)N/N=C/c1ccc(-c2cccc(Cl)c2)o1 -2.3%, O=C(Nc1ccc(N2CCOCC2)cc1)c1ccc(-c2ccccc2[N+](=O)[O-])o1 0.3%, Cc1ccc(OCc2n[nH]c(=S)n2-c2ccccc2)cc1 -3.4%, CCCCn1c(N)c(N(CC)C(=O)/C=C/c2ccco2)c(=O)[nH]c1=O 1.1%, c1ccc2c(NC3C4CC5CC(C4)CC3C5)nc(N3CCOCC3)nc2c1 (centres undefined) -4.8%, CC(C)(C)NC(=O)CN(C(=O)c1ccc(Cl)nc1)c1cccc2ccccc12 -2.9%, O=C1CCC/C(=N\NC(=O)NC2CCCCC2)C1 3.6%, COc1cc(C2OC(c3cc(OC)c(OC)c(OC)c3)C(C)C2C)cc(OC)c1OC (centres undefined) -2.4%, CCCCC(CC)CNC(=O)CCCCn1c(=O)[nH]c2ccsc2c1=O (centres undefined) -0.9%, COc1cccc(C2CC(c3ccccc3)=NN2S(=O)(=O)c2ccccc2)c1OC (centres undefined) -5.8%, CCCCN(C)CCNC(=O)CSCc1ccc(C)cc1 -5.4%, CSCCC(NC(=O)c1cc([N+](=O)[O-])cc([N+](=O)[O-])c1)c1nc2ccccc2[nH]1 (centres undefined) -6.8%, COc1ccccc1Oc1ccc(N/C=C2/CCCC2=O)cc1 -1.1%, Cc1cccc(NC(=O)c2ccc3nsnc3c2)c1C -1.2%, Cc1cccc(NC(=S)Nc2ccc(Cl)c(Cl)c2)c1 -5.2%, Cc1ccc(S(=O)(=O)NC2(C(F)(F)F)NC(=O)N(CCc3ccccc3)C2=O)cc1 (centres undefined) -6.1%, O=c1c(-c2ccccc2)coc2cc(O)ccc12 -6.9%, COC(=O)c1c(NC(=O)c2c(Cl)cnn2C)sc(C)c1C -0.7%, Cc1[nH]c2ccccc2c1C(=O)COC(=O)c1c(-c2ccccc2)noc1C -2.1%, C/C(=N\NC(=O)c1ccc(NS(=O)(=O)c2cccs2)cc1)c1ccc2ccccc2c1 -2.7%, S=C(Nc1ccc(Br)cc1Cl)NC1CCN(Cc2ccccc2)CC1 -5.2%, CC(CNc1ccc([N+](=O)[O-])c2cccnc12)Nc1c([N+](=O)[O-])cc(C(F)(F)F)cc1[N+](=O)[O-] (centres undefined) 13.7%, Cc1cc(C)n(-c2ccc3nncn3n2)n1 -4%, C=CCNc1scc(-c2ccccc2)[n+]1CC=C -7.7%, CCc1ccc(CN2C(=O)c3ccccc3C2C(=O)NCC2CCCO2)cc1 (centres undefined) 2.3%, O=C(/C(=C/c1cccc(Cl)c1)c1nc2ccccc2[nH]1)c1ccccc1 -1.2%, Cc1ccc(OCC(=O)NC(C)c2ccccc2)c([N+](=O)[O-])n1 (centres undefined) -1.6%, CCOC(=O)C1C(c2ccc(Cl)cc2)NC(=S)NC1(O)C(F)(F)F (centres undefined) 4.4%, COc1ccc(Cl)cc1NC(=O)[C@@H]1CCCN1C(=O)c1cccs1 1%, Cc1ccc2[nH]c(=O)c(CN(CC3COCCO3)C(=O)Nc3ccccc3C)cc2c1 (centres undefined) -4.6%, CC(CCc1ccccc1)NCC(O)c1cccc([N+](=O)[O-])c1 (centres undefined) -4.1%, Cc1cc(=O)oc2c1c(C)nn2-c1ccc(Cl)cc1 -6.1%, O=C(CCc1ccc(S(=O)(=O)N2CCOCC2)cc1)NN=C1CCCCCCC1 -2%, COc1ccc([N+](=O)[O-])cc1NC(=O)CC1SC(=Nc2cccc(C)c2C)N(/N=C(\C)c2ccc(C)cc2)C1=O (centres undefined) -3.9%, CCn1c(SCC(=O)N/N=C/C=C/c2ccccc2[N+](=O)[O-])nnc1-c1ccccc1 1.3%, CN(C)S(=O)(=O)c1ccc(N2CCCC2=O)c([N+](=O)[O-])c1 -2.1%, COc1ccc(C/C(N)=N/OC(=O)c2ccco2)cc1OC -4.3%, Cc1[nH][nH]c(=O)c1C(c1ccc2c(c1)OCO2)c1c(C)[nH][nH]c1=O 44%, Cc1ccc(SCCC(=O)NC(C(C)C)C(C)C)cc1 -0.8%, O=C(CN1CCN(c2ccc(Cl)cc2)CC1)NCc1cccs1 -1.4%, COC(=O)c1nn(-c2cccc(Cl)c2)ccc1=O -8.9%, Cn1cnnc1Sc1ccc(S(C)(=O)=O)cc1[N+](=O)[O-] 3.1%, CC(=O)Nc1ccc(Nc2c3ccccc3nc3ccccc23)cc1 2.2%, S=C(NCC1CCCO1)N1CCN(c2ccc(Cl)c(Cl)c2)CC1 (centres undefined) -1.7%, CC(=O)N/N=C/c1cc2c(cc1[N+](=O)[O-])OCO2 2.5%, Oc1c(Br)cccc1/C=N/Nc1c(F)c(F)c(F)c(F)c1F 4.6%, O=C(c1cc(Cl)cc(Cl)c1)N1CCC(=O)N(C(COCc2ccccc2)Cc2ccccc2)CC1 (centres undefined) -3.9%, CCc1nnc(NC(=O)CCCSc2nc3ccccc3[nH]2)s1 -4.4%, Cc1nnc(SCc2cccc(Cl)c2)n(N)c1=O -2.2%, Cc1ccc([N+](=O)[O-])c(OCCCNCC(C)O)c1 (centres undefined) -0.7%, O=C(O)c1ccccc1-c1ccccc1C(=O)NCc1cccnc1 3.5%, Cc1ccccc1Nc1nc(N)nc(CSc2nnc3ccccn23)n1 -3.4%, Cc1cc(C)c(NC(=O)c2oc3ccccc3c2COc2ccccc2)c(C)c1 0.7%, CCOc1ccc(CCN2C(=O)c3cccnc3C2=O)cc1OCC 2.6%, CC(C)OC(=O)Cn1nc(C(F)(F)F)c2c1CCCC2 -1.6%, CN(C)c1ccc(/C=N/NC(=O)C(O)c2ccc(Br)cc2)cc1 (centres undefined) -1.9%, Cc1no[n+]([O-])c1COc1ccccc1/C=C1\NC(=S)NC1=O 0.1%, Cc1ccc(CSCC(N)C(=O)O)cc1 (centres undefined) 0.6%, COCCCNC(=O)CNC(=S)N(Cc1cc(OC)c(OC)c(OC)c1)C1CCCC1 -4.1%, Cc1ccc(C(=O)COC(=O)CCCC(=O)NC2CCCCC2)cc1[N+](=O)[O-] -4.3%, Cc1ccc(NC(=O)c2sccc2C)cc1[N+](=O)[O-] 0.9%, CCN(C(=O)CSc1nc2ccccc2n1CC)C1CCS(=O)(=O)C1 (centres undefined) -1.3%, CCCCC(CC(C)O)c1n[nH]c(=S)n1-c1ccccc1 (centres undefined) 7.9%, Cc1ccc(CN2CCN(/N=C/c3ccco3)CC2)c(C)c1 -2%, CCOc1ccc(S(=O)(=O)Nc2ccncc2)c(C)c1C -3.2%, CCOC(=O)N/N=C/c1cn(Cc2ccccc2Cl)c2ccccc12 0.2%, CC(=O)c1ccc(N2CCN(CC(=O)Nc3ccccc3N3CCOCC3)CC2)cc1 -5.4%, Cn1c(=N)n(CC(O)c2cccs2)c2ccccc21 (centres undefined) -2%, CCSc1ccccc1C(=O)Nc1ccc2c(c1)OCO2 -5.5%, CCNS(=O)(=O)c1ccc(NC(=O)c2cncc(Br)c2)cc1 -1%

— PubChem BioAssay AID1135 (Sanford-Burnham Center for Chemical Genomics, 2008)
